Results: PubChem BioAssay
Active and inactive are the calls of the source. Unless noted, the rule behind the calls is not given here.

Columns and labels:
[1] = HepG2 liver cancer cell viability effects, profiling panel, resazurin fluorescence, 24 h, PK04 Diversity Set (AID 1172); details: higher = more signal; note: test concentration not given here
[2] = basal S. cerevisiae growth modulation, no modifier, primary screen, OD600, strain BY4716, 24 h, basal condition (AID 1173); details: OD600, 24 h, higher = more signal, called active from +8 up or from −8 down
[3] = MM1S myeloma cell viability, profiling panel, resazurin fluorescence, basal, 24 h, PK04 Diversity Set (AID 1174); details: higher = more signal, called active from +8 up or from −8 down;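 note: MM1S multiple myeloma cell line; test concentration not given here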
[4] = target: Dihydroorotate dehydrogenase (quinone), mitochondrial (Plasmodium falciparum (isolate 3D7)) (UniProt Q08210); experiment: PfDHODH enzyme inhibitors, primary screen, biochemical, C-terminal His tag, absorbance 600 nm (AID 1175); details: DCIP absorbance 600 nm, higher = more signal, called active from +8 up or from −8 down;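 note: recombinant parasite enzyme with a five histidine tag at its C terminus; test concentration not given here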
[5] = P. aeruginosa biofilm formation inhibitors, primary screen, strain PAO1, LB-PBS medium, absorbance 600 nm (AID 1176); note: test concentration not given here; details: P. aeruginosa PAO1 growth/biofilm, A600, 12 h; higher = more signal
[6] = S. cerevisiae RM11-1a growth modifiers, primary screen, strain RM11-1a, OD600, basal, 24 h (AID 1177); details: OD600, 24 h, higher = more signal, called active from +8 up or from −8 down;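 note: cultures grown under basal conditions with no added stressor; test concentration not given here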
[7] = E. coli acrAB mutant growth effects, primary screen, E. coli filamentation inducers, strain DRC39, OD650, 24 h (AID 1178); details: higher = more signal, called active from +8 up or from −8 down;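 note: growth measured as culture turbidity by optical density at 650 nm; test concentration not given here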
[8] = E. coli acrAB mutant growth effects, primary screen, E. coli filamentation inducers, strain DRC39, OD650, 48 h (AID 1179);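 note: screen aims at cell division blockers that make cells filament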; details: E. coli DRC39 delta-acrAB growth, higher = more signal, called active from +8 up or from −8 down
[9] = RPMI8226 myeloma cell viability, profiling panel, resazurin fluorescence, basal, 24 h, PK04 Diversity Set (AID 1180); details: higher = more signal;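 note: RPMI8826 multiple myeloma cell line at 5000 cells per well; test concentration not given here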
[10] = target: E3 ubiquitin-protein ligase XIAP (Homo sapiens) (UniProt P98170); experiment: XIAP binders, primary screen, biophysical, small-molecule microarray, fluorescence 635 nm (AID 1181); details: small-molecule microarray binding, higher = more signal;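 note: score merges 667 nm emission and signal to noise over triplicate slides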
Chain of E3 ubiquitin-protein ligase XIAP (Homo sapiens) (P98170 whole entry, looked up): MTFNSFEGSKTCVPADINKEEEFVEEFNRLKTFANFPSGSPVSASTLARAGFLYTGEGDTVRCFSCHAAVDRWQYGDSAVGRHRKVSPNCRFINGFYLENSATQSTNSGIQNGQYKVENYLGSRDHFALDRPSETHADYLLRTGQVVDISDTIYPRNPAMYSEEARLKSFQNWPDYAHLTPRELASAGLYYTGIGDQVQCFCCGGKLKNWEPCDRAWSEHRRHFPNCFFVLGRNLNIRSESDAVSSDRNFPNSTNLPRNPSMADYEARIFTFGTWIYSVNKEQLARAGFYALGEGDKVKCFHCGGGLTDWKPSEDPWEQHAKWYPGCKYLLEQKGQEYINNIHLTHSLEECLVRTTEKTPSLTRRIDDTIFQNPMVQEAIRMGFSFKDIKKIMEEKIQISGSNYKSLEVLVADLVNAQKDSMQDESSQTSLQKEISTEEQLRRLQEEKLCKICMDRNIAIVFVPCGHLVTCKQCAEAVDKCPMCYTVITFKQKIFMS

Chain of Dihydroorotate dehydrogenase (quinone), mitochondrial (Plasmodium falciparum (isolate 3D7)) (Q08210 whole entry, looked up): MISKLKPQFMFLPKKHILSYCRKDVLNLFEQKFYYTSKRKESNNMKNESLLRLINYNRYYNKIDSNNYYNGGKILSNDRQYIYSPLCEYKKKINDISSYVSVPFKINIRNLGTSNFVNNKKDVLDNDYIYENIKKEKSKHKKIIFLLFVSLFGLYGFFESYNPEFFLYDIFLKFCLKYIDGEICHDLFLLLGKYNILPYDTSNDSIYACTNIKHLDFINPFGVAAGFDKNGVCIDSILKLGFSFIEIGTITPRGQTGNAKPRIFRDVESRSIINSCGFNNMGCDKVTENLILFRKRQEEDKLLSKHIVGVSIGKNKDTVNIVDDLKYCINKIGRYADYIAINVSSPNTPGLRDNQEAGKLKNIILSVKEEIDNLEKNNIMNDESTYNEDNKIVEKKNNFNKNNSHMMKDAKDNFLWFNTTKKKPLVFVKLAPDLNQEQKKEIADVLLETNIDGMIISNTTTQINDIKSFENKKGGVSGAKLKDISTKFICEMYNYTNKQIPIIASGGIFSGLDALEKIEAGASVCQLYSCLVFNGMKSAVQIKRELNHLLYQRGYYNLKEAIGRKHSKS

SMILES	z-score [1]	z-score [2]	z-score [3]	composite z-score [4]	z-score [5]	z-score [6]	z-score [7]	z-score [8]	z-score [9]	composite z-score [10]
CCN1C(=O)[C@H]2[C@H]3[C@H](O)[C@H](O)CC(=NOC[C@@H](O)[C@H]4O[C@@H]5OC(C)(C)O[C@@H]5[C@H]4O)[C@@H]3CC[C@H]2C1=O	-1.27	-0.569 (inactive)	-2.69 (inactive)	-0.898 (inactive)	-0.795 (inactive)	-0.0223 (inactive)	0.74 (inactive)	0.144 (inactive)	-0.767	0.0126
CCOC(=O)[C@H](Cc1ccccc1)NC(=O)CCC1CC(OC(=O)NCc2ccc3c(c2)OCO3)CC2(CCCC(COC(=O)NCCc3ccc(Cl)cc3)O2)O1 (stereo not given in full)	-0.202	-0.65 (inactive)	0.366 (inactive)	-1.47 (inactive)	0.769 (inactive)	-1.72 (inactive)	-0.226 (inactive)	-0.756 (inactive)	-0.759	-0.133
CON=C1c2cc(OC)ccc2O[C@H](c2cccc(OC)c2)[C@H]1O	0.291	-5.98 (inactive)	0.322 (inactive)	-0.469 (inactive)	-0.455 (inactive)	-0.175 (inactive)	0.489 (inactive)	0.957 (inactive)	0.411	0.418
CO[C@@H]1COC(=O)CC=C[C@H](C)[C@H](OC)COC(=O)[C@@H]2CCCN2C(=O)CC=C[C@H]1C	-0.144	-1.17 (inactive)	0.918 (inactive)	-0.222 (inactive)	-1.33 (inactive)	-0.203 (inactive)	0.422 (inactive)	-0.0617 (inactive)	0.306	-0.02
CCN1C(=O)[C@H]2[C@H]3[C@H](O)[C@H](O)CC(=NOCC=C(C)CCC=C(C)C)[C@@H]3CC[C@H]2C1=O	-0.623	-6.59 (inactive)	-0.719 (inactive)	-1.16 (inactive)	-0.446 (inactive)	-0.29 (inactive)	0.42 (inactive)	-0.731 (inactive)	-0.517	0.155
COc1ccc(COC(=O)NN=C2C[C@@H](O)[C@@H](O)[C@@H]3[C@@H]4C(=O)N([C@@H](C)c5ccccc5)C(=O)[C@@H]4CC[C@@H]23)cc1	-0.295	0.501 (inactive)	-0.525 (inactive)	-0.194 (inactive)	-0.0363 (inactive)	-0.887 (inactive)	0.0247 (inactive)	0.528 (inactive)	-0.521	-0.126
CC(CCN1CCCc2nc(C)c(C)cc21)=NO[C@@H](C)c1cn([C@H](CO)Cc2ccccc2)nn1	-0.333	0.472 (inactive)	0.0688 (inactive)	-1.1 (inactive)	-0.725 (inactive)	0.792 (inactive)	0.851 (inactive)	0.961 (inactive)	-0.789	0.115
CC(C)(C)N1C(=O)[C@H]2[C@H]3[C@H](O)[C@H](O)CC(=NOC[C@@H](O)COCc4ccco4)[C@H]3CC[C@H]2C1=O	-0.488	0.262 (inactive)	-0.622 (inactive)	0.748 (inactive)	-0.0606 (inactive)	0.0001 (inactive)	-0.0207 (inactive)	-0.149 (inactive)	-0.583	-0.334
CC#CCOCCC=C1c2ccccc2[C@@H](OC)[C@@H]1C	0.651	-1.71 (inactive)	-0.725 (inactive)	-0.412 (inactive)	0.204 (inactive)	-0.551 (inactive)	-0.158 (inactive)	0.212 (inactive)	0.258	2.61
CO[C@@H](C1CCCCC1)[C@@H](C)[C@H](OCc1cccc(Br)c1)[C@@H](C)CO	0.414	-2.13 (inactive)	-0.885 (inactive)	0.0434 (inactive)	-0.127 (inactive)	-0.0839 (inactive)	-0.275 (inactive)	-0.776 (inactive)	-0.835	-0.16
CCOC(=O)[C@H](CC(C)C)NC(=O)CCC1CC(OC(=O)NCc2ccc3c(c2)OCO3)CC2(CCCC(COC(=O)NCc3ccccc3)O2)O1 (stereo not given in full)	1.32	0.918 (inactive)	0.624 (inactive)	-0.047 (inactive)	-0.282 (inactive)	1.26 (inactive)	0.533 (inactive)	-0.0559 (inactive)	0.836	0.0727
O=C(NN=C1C[C@@H](O)[C@@H](O)[C@@H]2[C@@H]3C(=O)N(Cc4ccccc4)C(=O)[C@@H]3CC[C@H]12)OCc1ccccc1	0.604	-0.921 (inactive)	1.14 (inactive)	-0.993 (inactive)	0.471 (inactive)	-0.948 (inactive)	0.59 (inactive)	-0.783 (inactive)	0.9	-0.21
CC(C)(C)N1C(=O)[C@H]2[C@@H]3C(=CC[C@H]2C1=O)C(=O)[C@H]1O[C@H]1[C@H]3O	-4.22	-4.73 (inactive)	-7.59 (inactive)	-2.71 (inactive)	-0.331 (inactive)	-3.03 (inactive)	-0.662 (inactive)	-0.613 (inactive)	-5.04	-0.178
CCc1cc2c(nc1CC)CCN(CCC(C)=NOCC[C@@H]1C=C[C@H](OC(C)=O)[C@@H](COC(C)=O)O1)C2	0.0383	0.859 (inactive)	-0.123 (inactive)	0.903 (inactive)	0.122 (inactive)	1.23 (inactive)	-0.157 (inactive)	-1.33 (inactive)	0.154	-0.212
CC(=O)OC[C@H]1O[C@H](CC=NO[C@@H](C)c2cc(-c3c(C)cc(C)cc3C)no2)C=C[C@@H]1OC(C)=O	-0.583	0.493 (inactive)	-0.523 (inactive)	0.272 (inactive)	-1.17 (inactive)	0.142 (inactive)	0.165 (inactive)	0.105 (inactive)	0.138	-0.126
COC(=O)[C@H](C)NC(=O)CCC1CC(OC(=O)NCc2cccc3ccccc23)CC2(CCCC(COC(=O)NCCC(C)C)O2)O1 (stereo not given in full)	0.817	-0.274 (inactive)	0.505 (inactive)	-1.24 (inactive)	-0.0691 (inactive)	-0.186 (inactive)	0.443 (inactive)	0.594 (inactive)	0.452	-0.191
COc1ccc(OC[C@H]2CN3[C@@H](CC[C@@H](C)[C@@H]3c3ccc(Br)cc3)C(=O)O2)cc1	-0.699	-1.63 (inactive)	0.649 (inactive)	0.217 (inactive)	-1.52 (inactive)	-0.13 (inactive)	-1.87 (inactive)	-1.35 (inactive)	-0.134	-0.129
O=C1C=C[C@@H](O)[C@@H]2[C@@H]3C(=O)N(C4CCCCC4)C(=O)[C@@H]3CC[C@@H]12	-0.295	-1.28 (inactive)	-1.45 (inactive)	-0.168 (inactive)	-0.601 (inactive)	0.246 (inactive)	-0.292 (inactive)	-0.191 (inactive)	-1.31	-0.269
C[C@H]1CC[C@H]2C(=O)OC(COc3ccc(C(C)(C)C)cc3)CN2[C@@H]1c1ccc(Br)cc1 (stereo not given in full)	0.272	-4.88 (inactive)	0.283 (inactive)	-0.673 (inactive)	1.18 (inactive)	-0.249 (inactive)	1.22 (inactive)	0.662 (inactive)	-0.317	-0.173
CC(CCN1CCc2nc(-c3ccccc3)c(-c3ccccc3)cc2C1)=NO[C@H](C)c1cn([C@H](CO)Cc2ccccc2)nn1	-0.391	-1.74 (inactive)	0.474 (inactive)	-1.38 (inactive)	0.593 (inactive)	-0.222 (inactive)	-0.424 (inactive)	-1.95 (inactive)	0.2	-0.156
O=C1C=C[C@@H](O)[C@@H]2[C@@H]3C(=O)N(Cc4ccc5c(c4)OCO5)C(=O)[C@@H]3CC[C@@H]12	-0.557	0.516 (inactive)	0.966 (inactive)	0.0627 (inactive)	0.0122 (inactive)	-0.129 (inactive)	0.207 (inactive)	-0.173 (inactive)	0.422	-0.0233
O=C1[C@H]2[C@H]3[C@H](O)[C@H](O)CC(=NOC[C@@H](O)COCc4ccco4)[C@@H]3CC[C@H]2C(=O)N1Cc1ccc2c(c1)OCO2	0.351	0.182 (inactive)	-0.524 (inactive)	-0.395 (inactive)	0.0578 (inactive)	0.865 (inactive)	0.764 (inactive)	1.29 (inactive)	0.501	-0.148
COC(=O)CC=C[C@@H](C)[C@@H](C=NOC(C)CN1CCCCc2nc(C)c(C)cc21)NS(=O)(=O)c1ccc(C)cc1 (stereo not given in full)	-0.194	0.434 (inactive)	-0.71 (inactive)	-0.069 (inactive)	0.0525 (inactive)	-0.472 (inactive)	0.424 (inactive)	0.607 (inactive)	0.0077	-0.244
COC(=O)CC=C[C@@H](C)[C@@H](C=NOC[C@@H](O)COCc1ccco1)NS(=O)(=O)c1ccc(C)cc1	-0.8	0.0959 (inactive)	-0.309 (inactive)	0.444 (inactive)	-0.312 (inactive)	0.186 (inactive)	0.388 (inactive)	0.124 (inactive)	-0.974	-0.309
